Assay outcomes: PubChem BioAssay, several laboratories
D1 allo mod: allosterically modulates the human D1 dopamine receptor; HEK293 D1, CRE-luciferase, dopamine EC30 potentiation; actives deviate in either direction; AID 641; hit rate 5.9% among 58,000; B-score at 10 µM;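 active = luminescence count or its row- and column-corrected plate score outside the 99.7% band of the plate's sample wells, on either side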
CYP2C9 activ: increases human cytochrome P450 2C9 activity; P11712; recombinant CYP2C9, luciferin-H conversion, luminescence; hits give high values; factor 1 = untreated enzyme, 0 = blocked; activation factor at 5 µM; hit rate 1.4% among 96,000; AID 1024;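 active = activation factor of 2 or more for CYP2C9 at a 5 µM dose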;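 note: 0 = sulfaphenazole-blocked wells and 1 = vehicle-only wells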
CYP2C19 inh: inhibitors of human CYP2C19; P33261; CYP2C19 Supersomes, luciferin-H EGE luminescence, 30 min; inhibition, % at 5 µM; hit rate 21% among 96,000;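 active = CYP2C19 inhibition above a set limit at 5 µM in the primary screen, cut at about 50% in these data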;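 note: plate controls were negative control wells for no effect and 2.5 mM tranylcypromine positive control for full effect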
Target sequence (P33261 whole entry, looked up): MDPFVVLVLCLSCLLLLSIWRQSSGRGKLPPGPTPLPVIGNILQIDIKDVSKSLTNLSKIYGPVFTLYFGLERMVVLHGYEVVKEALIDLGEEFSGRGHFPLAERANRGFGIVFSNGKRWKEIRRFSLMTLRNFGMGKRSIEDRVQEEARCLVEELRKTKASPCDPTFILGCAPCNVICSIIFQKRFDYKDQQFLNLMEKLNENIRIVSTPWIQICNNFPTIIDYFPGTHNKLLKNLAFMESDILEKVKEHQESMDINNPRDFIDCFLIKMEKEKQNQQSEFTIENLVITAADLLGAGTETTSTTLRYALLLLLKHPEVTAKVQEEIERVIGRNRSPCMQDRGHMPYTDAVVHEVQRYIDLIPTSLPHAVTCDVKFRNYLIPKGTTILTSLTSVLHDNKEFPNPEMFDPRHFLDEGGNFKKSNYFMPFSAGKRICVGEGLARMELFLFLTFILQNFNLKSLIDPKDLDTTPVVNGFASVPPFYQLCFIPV
DAT uptake mod: changed human dopamine transporter uptake under cocaine IC80; Q01959; AID 449768; LLC-PK1 hDAT cells, [14C]-dopamine uptake with cocaine IC80; actives deviate in either direction; hit rate 1.3% among 110,000; B-score at 10 µM;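 active = Z score or B-score, a plate-position-corrected score, falls beyond the plate's 99.7% confidence bounds, in either direction; inactive = both scores lie inside the 99.7% bounds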;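 note: scored against the spread of the other compound wells on the same plate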
CYP2C19 act: activators of human cytochrome P450 2C19; P33261; recombinant CYP2C19, luciferin-H EGE luminescence; hits give high values; 0 = fully inhibited enzyme, 1 = untreated enzyme; activation factor at 5 µM; 96,000 tested, under 10 active; AID 1025;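 active = activation factor of at least 2 at 5 µM in the primary screen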;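 note: 0 = wells with 2.5 mM tranylcypromine and 1 = vehicle-only wells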
CYP2C9 inh: human CYP2C9 inhibition. AID 777. hit rate 20% among 96,000. P11712. inhibition, % at 5 µM. CYP2C9 Supersomes, luciferin-H conversion, luminescence;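 active = blocking of liver enzyme CYP2C9 beyond about 50% at 5 µM, limit read from the data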
Starred values were filed as active, the others as inactive; . = not tested or not shown. Shown are actives, neighbours in structure and some others; about 28% of the full set was active somewhere.

SMILES	D1 allo mod	CYP2C9 activ	CYP2C19 inh	DAT uptake mod	CYP2C19 act	CYP2C9 inh
Cn1c(SCC(=O)N(Cc2ccccc2)C(C)(C)C)nc2ccccc21	.	1.4	50*	-1.1	0.5	-38
Cc1nc(-c2cccc(S(=O)(=O)N3CC(C)OC(C)C3)c2)cs1 (stereo not given)	1.6	0.8	77*	0.62	0.2	20
c1ccc(C(c2nnnn2C2CCCC2)N2CCN(c3ccccc3)CC2)cc1 (stereo not given)	.	.	.	-0.29	.	.
O=C(C1=C(O)C(=O)N(Cc2ccco2)C1c1cccnc1)c1cc2ccccc2o1 (stereo not given)	-1.5	0.8	-5	0.46	1	25
CN(C(=O)N1CCN(c2ccccn2)CC1)c1ccccc1	.	0.7	43	0.11	0.6	34
CC(C)C(=O)NC(c1ccco1)c1ccc2cccnc2c1O (stereo not given)	-0.73	0.9	-2	-0.81	1	8
Nc1nc(SCC(=O)NCC2CCCO2)[nH]c(=O)c1NC(=O)c1ccco1 (stereo not given)	.	.	.	-1.7	.	.
O=C(Cc1ccc(-n2c(=S)[nH]c3ccccc3c2=O)cc1)N1CCC(N2CCCCC2)CC1	.	0.1	-2	-0.97	1	92*
NS(=O)(=O)c1ccc(NC(=O)C2COc3ccccc3O2)cc1 (stereo not given)	.	0.8	14	0.74	0.9	16
COc1cccc(OCCn2c(C)c(/C=N/n3cnnc3)c3ccccc32)c1	1.9	0.6	56*	0.24	0.4	36
C=CCn1c(N)nc2ccccc21	-0.094	0.8	-1	-2.6*	1	23
Cc1c(N=c2c(=O)c3ccccc3c2=O)c(=O)n(-c2ccccc2)n1C	-1.6	.	.	-0.0042	.	.
Cc1cc(NC(=O)CCC2CCCC2)no1	-0.027	1	59*	0.85	0.4	5
CCOC(=O)Cc1cnc(NC(=O)c2ccccc2)s1	0.31	0.2	94*	0.033	0.1	84*
CCCNC(=O)NC(=O)CSc1nnc(C)n1N	.	1.2	-9	0.68	1.1	-24
C/C(N)=C(/C#N)C(=O)COC(=O)c1cc(C)n(-c2ccc(F)cc2)c1C	1.8	0.6	59*	-0.2	0.4	42
O=C(CSc1nc2ccccc2c(=O)n1Cc1ccco1)c1ccccc1	-0.71	0.3	34	0.033	0.7	72*
CC(NC(=O)C(=O)NN=C1CCCCCCCCCCC1)c1ccccc1 (stereo not given)	.	1	14	-1.2	0.9	-3
Cc1ccc(S(=O)(=O)NCCSc2nnc(N)s2)cc1	0.96	2*	96*	0.15	0	-99
Cc1ccc(CSc2nc3c(cc2C#N)CCC3)cc1	.	1	-15	-0.55	1.1	-4
COc1ccc(OC)c(C2/C(=C(\O)c3ccc4c(c3)OCCO4)C(=O)C(=O)N2CCCN(C)C)c1 (stereo not given)	1.5	.	.	.	.	.
CN(C)c1ccc(/C=C(\C#N)C(=O)Nc2nc3c(s2)CCN(Cc2ccccc2)C3)cc1	.	0.8	46	.	0.5	20
COc1ccc(COC(=O)C2=C(C)NC(=O)NC2c2ccc(O)c(OC)c2)cc1 (stereo not given)	-0.027	0.4	70*	-0.078	0.3	62*
O=C(CCCSc1nc2ccccc2[nH]1)N1CCN(c2ccc([N+](=O)[O-])cc2)CC1	.	1.7	33	2.2	0.7	-70
CC(=O)C1=C(c2ccccc2)NC(=O)NC1c1ccccc1OCC(=O)NCc1ccccc1 (stereo not given)	.	0.1	90*	0.72	0.1	95*
SMILES	D1 allo mod	CYP2C9 activ	CYP2C19 inh	DAT uptake mod	CYP2C19 act	CYP2C9 inh
CCC(C)(C)n1nnnc1C(CC(C)C)N1CCC(C(N)=O)CC1 (stereo not given)	0.47	0.8	-2	-0.3	1	17
COc1ccc(OC)c(NC(=O)C2CC(C)=C(C)CC2C(=O)O)c1 (stereo not given)	-0.93	0.4	15	0.25	0.8	61*
COc1ccc(-c2nc(CSCC(=O)N3CCN(C)CC3)c(C)o2)cc1OC	.	1.2	4	0.036	1	-17
COc1cccc(CN(C)C(=O)c2ccc3nccnc3c2)c1	.	0.9	78*	0.00084	0.2	12
CO/N=C(\Cn1ncc(NC2CCCCC2)c(Br)c1=O)c1ccc(Cl)cc1	.	0.5	7	0.49	0.9	54*
COC(=O)c1ccc(Cl)c(NC(=O)NC23CC4CC(CC(C4)C2)C3)c1	.	0.2	68*	0.32	0.3	82*
COc1ccccc1NC(=O)Cn1nnc(-c2ccccc2NC(=O)c2cc3ccccc3oc2=O)n1	.	0.8	-4	0.025	1	24
